# Results filed as inconclusive are left out. Calls of active or inactive are those of the source. The call rests on the fitted dose curve; in most records, active means well fitted curve in the direction sought with a large enough effect; inconclusive means small, poorly fitted or top-dose-only effect, or another doubt; inactive means no such curve, though single readings can be large or run the other way.
# Experiment: qHTS Assay for Compounds Blocking the Interaction Between CBF-beta and RUNX1 for the Treatment of Acute Myeloid Leukemia: SAR for Probe with Orthogonal Assay
# Conditions: ME-1 cells viability, ATPlite luminescence, 48 h; series mostly up to 82.4 µM
# Text: NIH Chemical Genomics Center [NCGC] NIH Molecular Libraries Probe Production centers Network [MLPCN] MLPCN Grant: X01MH083259-01 Assay Submitter (PI): Paul Liu NCGC Assay Overview: Core Binding Factor (CBF) abnormalities are associated with 20-25% of all acute myeloid leukemias (AML), of which 5-10% are further sub classified as acute myelomonocytic leukemia with eosinophilia, also known as M4Eo in the FAB classification scheme. This subtype of leukemia is usually associated with chromosome 16 inversion (p13:q22). Chromosome 16 inversion results in formation of the fusion oncogene CBFB-MYH11, which encodes the fusion protein CBF-beta-SMMHC. […] It has been hypothesized that the interference of CBF-beta and RUNX1 binding could have therapeutic implications for patients with CBF mediated leukemias. We developed a CBF-beta and RUNX1 binding assay in AlphaScreenTM format and optimized it for high throughput screening to search for inhibitors. The goal of this project is to screen MLPCN's compound collection (MLSMR) for identifying the inhibitors of the interaction between CBF-beta and RUNX1 proteins as research probes. If these probes work well in the animal models, the ultimate goal of this project is to development a new drug treatment for this disease. This assay can not be used to assess how apparent inhibitors interfere with protein binding, and whether inhibitors specifically bind to either protein. Disruption of this protein-protein interaction, through any mechanism, is the intended target activity. The present data set was run to confirm the activity of hits from the primary screen using an orthogonal assay technology for measuring protein-protein interaction disruption.
# NCGC Assay protocol: ME-1 suspension cells were grown in T225 flasks to 80% density under a standard cell culture condition (ATCC) using Dulbecco's Modified Eagle Medium (DMEM) + 10% fetal bovine serum, harvested in OPTI-MEM (phenol free) + 10% FBS. Seeded at 500 cells/well in 5uL medium into 1536-well white solid-bottom plates using Multidrop Combi dispenser, and incubated the plates at 37 C with 5% CO2 and 95% humidity for 2 hours prior to pinning compound. Subsequently, 23 nL/well compound solutions or DMSO controls were dispensed to the assay plates via a pintool workstation. Plates were then transferred to 37 C with 5% CO2 and 95% humidity for 48 hours, and then ATP content was measured following the addition of 4uL/well of ATPlite reagent and a 20 min incubation on a ViewLux plate reader. Keywords: MLSMR, MLPCN, NIH Roadmap, qHTS, NCGC, Core binding factor, CBF, CBF-beta, Acute myeloid leukemia
row,SMILES,outcome
1,Nc1ccc(Cl)cc1C(=O)c1ccc[nH]1,inactive
2,NCCCC[C@H](N)C(=O)Nc1ccc(Cl)cc1C(=O)c1ccc[nH]1,inactive
3,N[C@@H](CC(=O)O)C(=O)Nc1ccc(Cl)cc1C(=O)c1ccc[nH]1,inactive
4,CNCc1nc(-c2ccc[nH]2)c2cc(Cl)ccc2n1,inactive
5,N[C@H](Cc1ccccc1)C(=O)Nc1ccc(Cl)cc1C(=O)c1ccc[nH]1,inactive
6,NC(=O)C[C@H](N)C(=O)Nc1ccc(Cl)cc1C(=O)c1ccc[nH]1,inactive
7,CC(C)(N)C(=O)Nc1ccc(Cl)cc1C(=O)c1ccc[nH]1,inactive
8,C[C@H](N)C(=O)Nc1ccc(Cl)cc1C(=O)c1ccc[nH]1,inactive
9,NCCC(=O)Nc1ccc(Cl)cc1C(=O)c1ccc[nH]1,inactive
10,C[C@@H](N)C(=O)Nc1ccc(Cl)cc1C(=O)c1ccc[nH]1,inactive
11,N[C@@H](CO)C(=O)Nc1ccc(Cl)cc1C(=O)c1ccc[nH]1,inactive
12,CC(C)[C@H](N)C(=O)Nc1ccc(Cl)cc1C(=O)c1ccc[nH]1,inactive
13,N[C@H](C(=O)Nc1ccc(Cl)cc1C(=O)c1ccc[nH]1)c1ccccc1,inactive
14,N[C@@H](Cc1ccccc1)C(=O)Nc1ccc(Cl)cc1C(=O)c1ccc[nH]1,inactive
15,NCCCCC(=O)Nc1ccc(Cl)cc1C(=O)c1ccc[nH]1,inactive
16,CNCC(=O)Nc1ccc(Cl)cc1C(=O)c1ccc[nH]1,inactive
17,N[C@@H](CCC(=O)O)C(=O)Nc1ccc(Cl)cc1C(=O)c1ccc[nH]1,inactive
18,CCC(=O)Nc1ccc(Cl)cc1C(=O)c1ccc[nH]1,inactive
19,NCC(=O)Nc1ccc(Cl)cc1C(=O)c1ccc[nH]1,inactive
20,CC(=O)Nc1ccc(Cl)cc1C(=O)c1ccc[nH]1,inactive
21,NCCCC(=O)Nc1ccc(Cl)cc1C(=O)c1ccc[nH]1,inactive
22,CN(C)CC(=O)Nc1ccc(Cl)cc1C(=O)c1ccc[nH]1,inactive
23,O=C(c1ccc[nH]1)c1cc(Cl)ccc1NC(=O)[C@@H]1CCCN1,inactive
24,NC(N)=NCCC[C@H](N)C(=O)Nc1ccc(Cl)cc1C(=O)c1ccc[nH]1,inactive
25,CCc1sc(N)nc1-c1ccc(OC)cc1,inactive

# Reference: PubChem BioAssay AID504378 (National Center for Advancing Translational Sciences (NCATS), 2011)
